# In PubChem BioAssay (EPA / NIEHS):
# Where “and” joins values, the source holds several entries; their conditions need not be identical. Equal entries are not always repeated. Calls of active or inactive are those of the source. Rule for the calls: active = hit-call score of the fitted dose curve at least 0.9, where 1 is the maximum; inactive = score below 0.9.
# Read-out: Interleukin-8 (IL8), CXCL8 (gene 3576)
# Experiment: BSK_hDFCGF_IL8: BioMAP Diversity Plus: hDFCGF Assay for Interleukin-8 (IL8) Biomarker Activity (AID 2283058)
# Settings: primary human foreskin fibroblasts; actives raise or lower the signal
# Protocol: BSK_hDFCGF is a cell-based, multiplexed-readout assay that uses foreskin fibroblast, a human skin primary cell, with measurements taken at 24 hours after chemical dosing in a 96-well plate.BSK_hDFCGF_IL8 is an assay component measured in the BSK_hDFCGF assay. It measures IL-8 antibody related to regulation of gene expression using ELISA technology.Data from the assay component BSK_hDFCGF_IL8 was analyzed into 1 assay endpoint. This assay endpoint, BSK_hDFCGF_IL8, was analyzed with bidirectional fitting relative to DMSO as the negative control and baseline of activity. Using a type of binding reporter, gain or loss-of-signal activity can be used to understand changes in the signaling as they relate to the gene CXCL8. Furthermore, this assay endpoint can be referred to as a primary readout, because this assay has produced multiple assay endpoints where this one serves a signaling function. To generalize the intended target to other relatable targets, this assay endpoint is annotated to the cytokine intended target family, where the subfamily is interleukins.
# The levels of cell surface (or secreted, indicated by the prefix "s") biomarker endpoints were measured by ELISA. Overt cytotoxicity to cells in confluent adherent cultures (all systems other than the BT system) was assessed by measuring total protein levels using sulforhodamine B (SRB) staining in parallel cultures at the time of biomarker measurements, indicated as SRB endpoints. For proliferation assays for adherent cell types, individual cell types are cultured at sub-confluence and relative cell numbers quantified by SRB staining at time points optimized for each system (48 h: 3C and CASM3C systems; 72 h: BT and HDF3CGF systems; 96 h: SAg system). SRB was performed by staining cells with 0.1% SRB after fixation with 10% TCA and reading wells at 560 nm.Viability and proliferation of PBMC (T cells) was quantified by Alamar Blue reduction for the SAg and BT systems. For PBMC viability (referred to as PBMC Cytotoxicity within the assay endpoint names), cells were plated (75,000/well in a 96-well plate) and then chemical samples added for 1 h before addition of activators, SEB and TSST-1 (20 ng/mL final concentration each). Cells were incubated for 90 h. Then, Alamar Blue (20 uL/well) (Invitrogen, Cat DAL1100) was added for 6 h, and the plates were read with a fluorescence microplate reader at 546/580 nm (excitation/emission). For PBMC proliferation, cells were plated and activated as above but incubated for only 16 h prior to addition of Alamar Blue. Plates were read after 6 h.
Structure (SMILES),outcome,AC50
Nc1ccc(N)c(Cl)c1,inactive,
c1ccc2c(c1)ccc1ncccc12,inactive,
C=CC(=O)OCC(Br)CBr (stereo not given),,20 µM (active)
O=C(Cl)c1cc(C(=O)Cl)cc(C(=O)Cl)c1,inactive,
CCOC(=O)c1ccccc1C(=C1C=C(Br)C(=O)C(Br)=C1)c1cc(Br)c(O)c(Br)c1,,8.71 µM (active) and 8.48 µM (active)
CCCCC(CC)COC(=O)c1ccccc1O (stereo not given),inactive,
COc1ccc2nc(N)sc2c1,inactive,
C#CC1(O)CC[C@H]2[C@@H]3CCC4=CCCC[C@@H]4[C@H]3CC[C@@]21C (stereo not given in full),inactive,
C=C[Si](OC(C)=O)(OC(C)=O)OC(C)=O,inactive,
CCO[Si](CCCN=C=O)(OCC)OCC,inactive,
CN1C(=O)N(C)C(O)C1O (stereo not given),inactive,
CC(C)C(=O)C(C)C,inactive,
O=Nc1ccc(O)cc1,inactive,
O=C1CCCN1CCO,inactive,
CC1OC1C1CCC2(C)OC2C1 (stereo not given),inactive,
O=c1c2ccccc2oc2ccccc12,inactive,
CCO[Si](C)(OCC)OCC,inactive,
CCCCC/C=C\C/C=C\CCCCCCCC(=O)OC,inactive,

Structure (SMILES),outcome,AC50
O=C(c1ccc(O)cc1)c1ccc(O)cc1O,inactive,
C/C=C\C/C=C/CCCCCCCCOC(C)=O,inactive,
CCOc1nc(F)cc2nc(S(=O)(=O)Nc3c(Cl)cccc3C(=O)OC)nn12,inactive,
C=CCOCC(O)CCl (stereo not given),inactive,
S=C(NC1CCCCC1)NC1CCCCC1,inactive,
CO[Si](OC)(OC)c1ccccc1,inactive,
C=CCOc1c(Br)cc(Br)cc1Br,inactive,
c1ccc2c(c1)ccc1cc3c(ccc4ccccc43)cc12,inactive,
N#[N+]c1ccc2c(S(=O)(=O)[O-])cccc2c1O,inactive,
C=CC=CC=CCCCCC,inactive,
CCCCCCCCCCCCCCCC[N+](C)(C)CC,,12.4 µM (active)
c1ccc(-c2ccccn2)nc1,inactive,
CCCCNc1ccc(NCCCC)c2c1C(=O)c1ccccc1C2=O,inactive,
O=C(Nc1ccccc1SSc1ccccc1NC(=O)c1ccccc1)c1ccccc1,inactive,
CCCCCCCCc1ccc(Nc2ccc(CCCCCCCC)cc2)cc1,inactive,
CCCCC(CC)COCC1CO1 (stereo not given),inactive,
CC(C)(c1cc(Br)c(OCCO)c(Br)c1)c1cc(Br)c(OCCO)c(Br)c1,inactive,
